Data reported in PubChem BioAssay (Tox21).
Several values for one entry are separate records, joined by “and”; a condition that tells them apart may be missing. Identical values can stand only once. Results filed as inconclusive are left out. A call without a number means that no potency is given here. Where a structure was tested more than once in an assay, its records may differ in their call. Activity calls are given as the source filed them. Unless noted, calls follow the shape of the dose curve; as a rule, active = well fitted curve in the direction sought with a large enough effect in the repeat runs; inconclusive = weak or mixed curves; inactive = no such curve, though single readings can be large; an effect the other way counts as inactive or inconclusive.

What was measured:
[1] = qHTS assay to identify small molecule antagonists of the glucocorticoid receptor (GR) signaling pathway - cell viability counter screen (AID 720693); also: nearly all actives have a fitted effect of over 55% in size
[2] = qHTS assay for identifying genotoxic compounds that show differential cytotoxicity against isogenic chicken DT40 cell lines with known DNA damage response pathways - wild type cell line (AID 743012); also: nearly all actives have a fitted effect of over 60% in size; also: potency is read from the fitted curve at half-maximal effect
Outline: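 Using parental DT40 (300 cells/well), compounds delivered in DMSO incubate 40 h at 37 C/5% CO2. CellTiter-Glo reagent then stands 30 min at room temperature, and luminescence gives cell viability.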

[3] = qHTS assay for identifying genotoxic compounds that show differential cytotoxicity against isogenic chicken DT40 cell lines with known DNA damage response pathways - Rev3 mutant cell line (AID 743014); also: nearly all actives have a fitted effect of over 55% in size; also: potency is read from the fitted curve at half-maximal effect
[4] = qHTS assay for identifying genotoxic compounds that show differential cytotoxicity against isogenic chicken DT40 cell lines with known DNA damage response pathways - Rad54/Ku70 mutant cell line (AID 743015); also: nearly all actives have a fitted effect of over 60% in size; also: potency is read from the fitted curve at half-maximal effect
[5] = qHTS assay to identify small molecule antagonists of the androgen receptor (AR) signaling pathway - cell viability counter screen (AID 743033; also: nearly all actives have a fitted effect of over 45% in size)
[6] = qHTS assay to identify small molecule antagonists of the androgen receptor (AR) signaling pathway using the MDA cell line - cell viability counter screen (AID 743041; also: nearly all actives have a fitted effect of over 45% in size)
Outline: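 Viability counter screen run alongside the AR antagonist reporter: cells seeded 5 h before compound, R1881 added, 16 h incubation at 37C without CO2, fluorescent CellTiter-Fluor signal quantified.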

[7] = qHTS assay to identify small molecule antagonists of the thyroid receptor (TR) signaling pathway - cell viability counter screen (AID 743064); also: nearly all actives have a fitted effect of over 50% in size; also: potency is read from the fitted curve at half-maximal effect
Outline: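 In-well cytotoxicity read by CellTiter-Fluor (30 min, 37 C) following 23.5 h exposure of GH3 cells bearing a TRE-luciferase sensor. Compounds were added alongside 1 nM (final) T3 to drive TR transactivation.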

[8] = qHTS assay to identify small molecule antagonists of the thyroid receptor (TR) signaling pathway (AID 743065); also: nearly all actives have a fitted effect of over 55% in size; also: potency is read from the fitted curve at half-maximal effect
Outline: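 GH3.TRE-Luc rat pituitary cells carrying two TR response elements driving luciferase were plated for 4 h, given compound plus 1 nM T3 (final), and incubated 23.5 h at 37 C. ONE-Glo luminescence measured reporter inhibition; CellTiter-Fluor fluorescence tracked cytotoxicity.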

[9] = test system: thyroid hormone receptor (rat, GH3 cells); assay: qHTS assay to identify small molecule agonists of the thyroid receptor (TR) signaling pathway (AID 743066; calls by dose curve)
[10] = target: Estrogen receptor (Homo sapiens) (UniProt P03372); assay: qHTS assay to identify small molecule antagonists of the estrogen receptor alpha (ER-alpha) signaling pathway (AID 743069; active = well fitted curve in the direction sought with a large enough effect in the signal ratio in the repeat runs, not every such curve was filed as active; the % refers to the signal ratio; also: potency is read from the fitted curve at half-maximal effect)
Outline: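 Estradiol-stimulated ER-alpha-UAS-bla HEK293 cells, 18 hr compound exposure at 37C. LiveBLAzer B/G substrate, 2 hr RT, fluorescence read.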

[11] = qHTS assay to identify small molecule antagonists of the estrogen receptor alpha (ER-alpha) signaling pathway - cell viability counter screen (AID 743074; calls by dose curve;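 also: HEK293 cells carrying ER-alpha-UAS-bla reporter stimulated with 17beta-estradiol; nearly all actives have a fitted effect of over 45% in size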)
[12] = target: Estrogen receptor (Homo sapiens) (UniProt P03372); assay: qHTS assay to identify small molecule agonists of the estrogen receptor alpha (ER-alpha) signaling pathway (AID 743075; calls by dose curve;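 also: HEK293 GripTite cells with ER-alpha and UAS-driven beta-lactamase reporter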)
[13] = target: Estrogen receptor (Homo sapiens) (UniProt P03372); assay: qHTS assay to identify small molecule agonists of the estrogen receptor alpha (ER-alpha) signaling pathway using the BG1 cell line (AID 743079); also: nearly all actives have a fitted effect of over 20% in size; also: potency is read from the fitted curve at half-maximal effect
[14] = qHTS assay to identify small molecule antagonists of the estrogen receptor alpha (ER-alpha) signaling pathway using the BG1 cell line (AID 743080; calls by dose curve; also: nearly all actives have a fitted effect of over 25% in size; also: potency is read from the fitted curve at half-maximal effect)
Outline: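 Antagonist mode: compounds in DMSO were pinned onto BG1-Luc-4E2 cells alongside 17beta-estradiol agonist, incubated 21.5 h, and ERE-driven luciferase measured with ONE-Glo. Cytotoxicity was multiplexed using CellTiter-Fluor fluorescence.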

[15] = qHTS assay to identify small molecule antagonists of the estrogen receptor alpha (ER-alpha) signaling pathway using the BG1 cell line - cell viability counter screen (AID 743081);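 also: compound given together with 17beta-estradiol as the ER stimulus; nearly all actives have a fitted effect of over 45% in size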; also: potency is read from the fitted curve at half-maximal effect
Aromatase (Homo sapiens) = Aromatase (Homo sapiens) (UniProt P11511); assay: qHTS assay to identify aromatase inhibitors (AID 743083); also: nearly all actives have a fitted effect of over 55% in size; also: potency is read from the fitted curve at half-maximal effect
[16] = target: Androgen receptor (Homo sapiens) (UniProt P10275); assay: qHTS assay to identify small molecule antagonists of the androgen receptor (AR) signaling pathway (AID 743035; active = well fitted inhibition curve with a large enough effect in the signal ratio in the repeat runs, not every such curve was filed as active; the % refers to the signal ratio; also: potency is read from the fitted curve at half-maximal effect)
Outline: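 Using qHTS, AR-UAS-bla GripTite HEK293 cells received compound, then R1881, and were cultured 16 h at 37C/5% CO2 before a 2 h room-temperature LiveBLAzer B/G FRET substrate step and fluorescence measurement.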

[17] = target: Androgen receptor (Homo sapiens) (UniProt P10275); assay: qHTS assay to identify small molecule agonists of the androgen receptor (AR) signaling pathway (AID 743036; active = well fitted activation curve with a large enough effect in the signal ratio in the repeat runs, with a control signal flat, not every such curve was filed as active; the % refers to the signal ratio)
Outline: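 Activation was read as beta-lactamase FRET signal from LiveBLAzer B/G substrate, added for 2 h at room temperature. Before that, GeneBLAzer AR-UAS-bla GripTite (HEK293) cells had 16 h compound exposure at 37C.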

[18] = target: Androgen receptor (Homo sapiens) (UniProt P10275); assay: qHTS assay to identify small molecule agonists of the androgen receptor (AR) signaling pathway using the MDA cell line (AID 743040; also: nearly all actives have a fitted effect of over 20% in size)
Outline: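 Luminescence from ONE-Glo, read after 30 min at room temperature, reflects MMTV-driven luciferase in MDA-kb2 cells (AR- and GR-responsive). Treatment lasted 16 h at 37C, 0% CO2.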

[19] = target: Androgen receptor (Homo sapiens) (UniProt P10275); assay: qHTS assay to identify small molecule antagonists of the androgen receptor (AR) signaling pathway using the MDA cell line (AID 743042; also: nearly all actives have a fitted effect of over 55% in size; also: potency is read from the fitted curve at half-maximal effect)
Outline: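 MDA-kb2 cells (human breast carcinoma, stably carrying an MMTV-luciferase reporter responsive to AR and GR) were plated at 3,000 cells/well and preincubated 5 hr at 37C, then given compound plus R1881 agonist for 16 h. ONE-Glo luminescence was read.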

Sequence of Aromatase (Homo sapiens) (P11511 whole entry, looked up): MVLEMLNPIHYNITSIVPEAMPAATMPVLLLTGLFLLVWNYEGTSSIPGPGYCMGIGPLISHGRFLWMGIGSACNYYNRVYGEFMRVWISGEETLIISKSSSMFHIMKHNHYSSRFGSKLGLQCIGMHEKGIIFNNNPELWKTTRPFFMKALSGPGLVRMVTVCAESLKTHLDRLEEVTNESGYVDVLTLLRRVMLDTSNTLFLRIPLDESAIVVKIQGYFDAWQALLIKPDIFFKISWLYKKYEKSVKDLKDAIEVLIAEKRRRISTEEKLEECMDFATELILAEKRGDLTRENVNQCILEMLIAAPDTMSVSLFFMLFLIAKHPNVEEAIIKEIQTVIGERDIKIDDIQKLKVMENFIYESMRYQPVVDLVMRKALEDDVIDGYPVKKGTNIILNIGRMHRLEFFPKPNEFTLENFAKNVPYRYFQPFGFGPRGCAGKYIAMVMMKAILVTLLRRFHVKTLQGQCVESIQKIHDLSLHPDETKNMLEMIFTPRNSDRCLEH
Sequence of Estrogen receptor (Homo sapiens) (P03372 whole entry, looked up): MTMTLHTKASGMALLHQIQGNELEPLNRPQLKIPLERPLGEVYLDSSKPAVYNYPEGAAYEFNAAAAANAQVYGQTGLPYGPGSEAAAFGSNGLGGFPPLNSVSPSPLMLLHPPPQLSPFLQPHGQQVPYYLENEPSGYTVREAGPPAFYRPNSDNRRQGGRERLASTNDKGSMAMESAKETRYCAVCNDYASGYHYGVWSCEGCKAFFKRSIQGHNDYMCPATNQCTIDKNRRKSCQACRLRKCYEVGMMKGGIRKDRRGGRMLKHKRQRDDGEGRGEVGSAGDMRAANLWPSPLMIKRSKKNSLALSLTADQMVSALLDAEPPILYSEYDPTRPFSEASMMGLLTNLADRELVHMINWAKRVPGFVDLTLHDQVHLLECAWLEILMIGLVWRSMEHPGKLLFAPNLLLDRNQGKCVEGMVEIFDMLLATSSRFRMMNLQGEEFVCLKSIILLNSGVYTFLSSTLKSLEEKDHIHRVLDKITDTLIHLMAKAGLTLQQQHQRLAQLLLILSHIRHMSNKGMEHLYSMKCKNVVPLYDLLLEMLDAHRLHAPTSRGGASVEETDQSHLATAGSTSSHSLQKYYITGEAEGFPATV
Sequence of Androgen receptor (Homo sapiens) (P10275 whole entry, looked up): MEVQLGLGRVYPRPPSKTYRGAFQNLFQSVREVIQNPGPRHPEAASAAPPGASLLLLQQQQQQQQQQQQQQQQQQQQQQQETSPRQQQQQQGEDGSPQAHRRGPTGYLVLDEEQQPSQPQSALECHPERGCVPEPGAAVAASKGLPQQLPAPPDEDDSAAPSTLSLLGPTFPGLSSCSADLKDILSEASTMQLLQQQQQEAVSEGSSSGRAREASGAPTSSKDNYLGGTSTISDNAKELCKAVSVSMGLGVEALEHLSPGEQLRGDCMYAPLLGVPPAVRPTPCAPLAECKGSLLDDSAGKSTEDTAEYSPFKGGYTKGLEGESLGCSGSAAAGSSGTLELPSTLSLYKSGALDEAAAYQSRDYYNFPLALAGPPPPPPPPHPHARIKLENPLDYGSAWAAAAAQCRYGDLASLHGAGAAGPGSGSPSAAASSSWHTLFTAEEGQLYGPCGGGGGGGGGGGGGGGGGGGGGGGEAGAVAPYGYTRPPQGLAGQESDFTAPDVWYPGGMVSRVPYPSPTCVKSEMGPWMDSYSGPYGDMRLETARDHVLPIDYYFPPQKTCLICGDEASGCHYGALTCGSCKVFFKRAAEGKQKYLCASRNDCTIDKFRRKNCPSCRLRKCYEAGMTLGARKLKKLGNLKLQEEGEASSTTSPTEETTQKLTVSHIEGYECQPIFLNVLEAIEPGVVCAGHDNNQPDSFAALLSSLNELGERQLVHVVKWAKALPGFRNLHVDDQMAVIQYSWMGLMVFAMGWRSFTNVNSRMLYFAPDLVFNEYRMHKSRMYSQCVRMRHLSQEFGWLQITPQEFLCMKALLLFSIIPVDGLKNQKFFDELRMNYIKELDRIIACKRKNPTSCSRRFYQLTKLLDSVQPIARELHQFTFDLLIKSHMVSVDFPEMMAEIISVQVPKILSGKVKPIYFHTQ

Compound | Potency [1] | Potency [2] | Potency [3] | Potency [4] | outcome [5] | Potency [6] | Potency [7] | Potency [8] | outcome [9] | Potency [10] | outcome [11] | Potency [12] | Potency [13] | Potency [14] | Potency [15] | Potency (Aromatase (Homo sapiens)) | Potency [16] | outcome [17] | Potency [18] | Potency [19]
CCCCOCCOCCOC(C)=O | inactive | inactive | inactive | inactive | inactive | inactive | inactive | inactive | inactive | inactive | inactive | inactive | inactive | inactive | inactive | inactive | – | – | – | –
Oc1cccc(O)c1 | inactive | inactive | inactive | inactive | inactive | inactive | inactive | inactive | inactive | inactive | inactive | inactive | inactive | inactive | inactive | inactive | – | – | – | –
COCCOCCOC | inactive | inactive | inactive | inactive | inactive | inactive | inactive | inactive | inactive | inactive | inactive | inactive | inactive | inactive | inactive | inactive | inactive | inactive | inactive | inactive
CC(=O)Oc1ccccc1C(=O)O | inactive | inactive | inactive | inactive | inactive | inactive | inactive | – | – | inactive | inactive | inactive | inactive | inactive | inactive | inactive | inactive | inactive | inactive | inactive
COC(=O)C1CCC(C(=O)OC)CC1 (stereo unspecified) | inactive | inactive | inactive | inactive | inactive | inactive | inactive | inactive | inactive | inactive | inactive | inactive | inactive | inactive | inactive | inactive | – | – | – | –
C[C@]12C[C@H](O)[C@H]3[C@@H](CCC4=CC(=O)CC[C@@]43C)[C@@H]1CC[C@@H]2C(=O)CO | inactive | inactive | inactive | 48.6 µM (active) | inactive | inactive | inactive | inactive | inactive | inactive | inactive | inactive | inactive | inactive | inactive | inactive | – | – | – | –
CC(C)(C)NCC(O)c1ccc(O)c(CO)c1 (stereo unspecified) | inactive | inactive | inactive | inactive | inactive | inactive | inactive | inactive | inactive | inactive | inactive | inactive | inactive | inactive | inactive | inactive | – | – | – | –
COc1cc2c(c(OC)c1OC)-c1ccc(OC)c(=O)cc1[C@@H](NC(C)=O)CC2 | inactive | 66.8 nM (active) and 13.5 nM (active) and 7.7 nM (active) | 66.8 nM (active) and 12 nM (active) and 7.7 nM (active) | 84.1 nM (active) and 10.7 nM (active) and 7.7 nM (active) | inactive | inactive | 1.19 µM (active) and 172 nM (active) | 531 nM (active) and 135 nM (active) and 96.9 nM (active) | inactive | 15.3 nM [inhibitor] (active) and inactive | inactive | inactive | inactive | 119 nM (active) and 42.7 nM (active) and 86.3 nM (active) | inactive | inactive | 0.0601 µM (active) | – | inactive | inactive
NC(=O)OCC(COC(N)=O)c1ccccc1 | inactive | inactive | inactive | inactive | inactive | inactive | inactive | inactive | inactive | inactive | inactive | inactive | inactive | inactive | inactive | inactive | inactive | inactive | inactive | inactive
CC(=O)c1ccc(S(=O)(=O)NC(=O)NC2CCCCC2)cc1 | inactive | inactive | inactive | inactive | inactive | inactive | inactive | inactive | inactive | inactive | inactive | inactive | inactive | inactive | inactive | inactive | inactive | inactive | inactive | inactive
CC1(C)O[C@@H]2[C@@H](CO[C@@]3(COS(N)(=O)=O)OC(C)(C)O[C@@H]23)O1 | inactive | inactive | inactive | inactive | inactive | inactive | inactive | inactive | inactive | inactive | inactive | inactive | inactive | inactive | inactive | inactive | – | – | – | –
NCCNc1cccc2ccccc12 | inactive | inactive | inactive and 54.4 µM (active) | inactive | inactive | inactive | 27.3 µM (active) and 29.9 µM (active) | 26.6 µM (active) and 54.4 µM (active) and 59.6 µM (active) | inactive | – | inactive | – | – | – | – | inactive | inactive | inactive | inactive | inactive and 54.4 µM (active)
COc1ccc(O)cc1 | inactive | inactive | inactive | inactive | inactive | inactive | inactive | inactive | inactive | – | inactive | – | – | – | inactive | inactive | inactive | inactive | inactive | inactive
CCOC(=O)C(C)(C)Oc1ccc(Cl)cc1 | inactive | inactive | inactive | inactive | inactive | inactive | inactive | inactive | inactive | inactive | inactive | inactive | 26.6 µM (active) and inactive | inactive | inactive | inactive | – | – | – | –
OC[C@@H](O)[C@@H](O)[C@H](O)[C@H](O)CO | inactive | inactive | inactive | inactive | inactive | inactive | inactive | inactive | inactive | inactive | inactive | inactive | inactive | inactive | inactive | inactive | – | – | – | –
Cc1cccc(Nc2cc(Cl)nc(SCC(=O)O)n2)c1C | inactive | inactive | inactive | inactive | inactive | inactive | inactive | inactive | inactive | inactive | inactive | inactive | inactive | inactive | inactive | inactive | inactive | – | inactive | inactive
OCCCc1ccccc1 | inactive | inactive | inactive | inactive | inactive | inactive | inactive | inactive | inactive | inactive | inactive | inactive | inactive | inactive | inactive | inactive | – | – | – | –
CC(O)COc1ccccc1 (stereo unspecified) | inactive | inactive | inactive | inactive | inactive | inactive | inactive | inactive | inactive | – | inactive | – | – | – | inactive | inactive | inactive | inactive | inactive | inactive
CCCCCCCCCCCCCCCCCC(=O)OCC(O)CO (stereo unspecified) | inactive | inactive | inactive | inactive | inactive | inactive | inactive | inactive | inactive | inactive | inactive | inactive | inactive | inactive | inactive | inactive | – | – | – | –
CN(C)Cc1cc(CN(C)C)c(O)c(CN(C)C)c1 | inactive | inactive | inactive | inactive | inactive | inactive | inactive | inactive | inactive | inactive | inactive | inactive | inactive | inactive | inactive | inactive | inactive | inactive | inactive | inactive
COc1ccccc1O | inactive | inactive | inactive | inactive | inactive | inactive | inactive | inactive | inactive | inactive | inactive | inactive | inactive | inactive | inactive | inactive | – | – | – | –
C=C(C)C(N)=O | inactive | inactive | inactive | inactive | inactive | inactive | inactive | inactive | inactive | inactive | inactive | inactive | inactive | inactive | inactive | inactive | – | – | – | –
COC(=O)c1ccc(C=O)cc1 | inactive | inactive | inactive | inactive | inactive | inactive | inactive | inactive | inactive | inactive | inactive | inactive | inactive | inactive | inactive | inactive | – | – | – | –
O=C1OC(c2ccc(O)cc2)(c2ccc(O)cc2)c2ccccc21 | inactive | 38.3 µM (active) | 17.1 µM (active) | 27.1 µM (active) | inactive | inactive | – | – | – | – | inactive | – | – | – | inactive | inactive | – | inactive | inactive | inactive
COC(=O)c1ccc(O)cc1 | inactive | inactive | inactive | inactive | inactive | inactive | inactive | inactive | inactive | inactive | inactive | inactive | inactive | inactive | inactive | inactive | – | – | – | –
C=CC(=O)NC(C)(C)CS(=O)(=O)O | inactive | inactive | inactive | inactive | inactive | inactive | inactive | inactive | inactive | inactive | inactive | inactive | inactive | inactive | inactive | inactive | – | – | – | –
NC(=O)N/N=C/c1ccc([N+](=O)[O-])o1 | inactive | inactive and 30.6 µM (active) | inactive and 43.3 µM (active) | 29.8 µM (active) and inactive and 38.6 µM (active) | inactive | inactive | inactive | inactive | inactive | inactive | inactive | inactive | inactive | inactive | inactive and 54.5 µM (active) | inactive and 62.9 µM (active) | – | – | – | –
